According to the supplement of paper PMC10849652:
The full data set covers some 8,800 targets. This sample favours those with a hit. About 0.5% of all pairs of compound and target were hits.

Tests used:
Experiment in all cases: log2 fold change, soluble protein after heating vs DMSO (PISA); higher = thermal stabilisation; K562 lysate, 10 uM; active = over 0.2 and 3.5 SD of the protein, either way, in both replicates (recomputed)
lapatinib = compound: CS(=O)(=O)CCNCc1ccc(-c2ccc3ncnc(Nc4ccc(OCc5cccc(F)c5)c(Cl)c4)c3c2)o1 [lapatinib]
Method in brief: (§1)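 Log-two fold change in thermal stability relative to solvent controls is reported from duplicates. For each sample, crude K562 extract from dounce-homogenised pellets in PBS pH 7.4 with 1 mM MgCl2, at 1 mg/mL protein, was treated with 10 μM compound for 30 min. Aliquots heated for 3 min across 48°C-58°C were pooled, brought to 0.5% NP-40 at 4°C and cleared at 21,000xg for 90 min. The supernatant was quantified by TMTpro 16plex LC-MS/MS with channel sums equalised.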

pictilisib = compound: CS(=O)(=O)N1CCN(Cc2cc3nc(-c4cccc5[nH]ncc45)nc(N4CCOCC4)c3s2)CC1 [pictilisib]
Method in brief: as §1

crizotinib = compound: C[C@@H](Oc1cc(-c2cnn(C3CCNCC3)c2)cnc1N)c1c(Cl)ccc(F)c1Cl [crizotinib]
Method in brief: as §1

[1] = compound: C[C@H](C1=CC=C(C=C1)C(=O)NC2=C3C=CNC3=NC=C2)N
Method in brief: as §1

duvelisib = compound: C[C@H](Nc1ncnc2nc[nH]c12)c1cc2cccc(Cl)c2c(=O)n1-c1ccccc1 [duvelisib]
Method in brief: as §1

gandotinib = compound: Cc1cc(Nc2cc(CN3CCOCC3)c3nc(C)c(Cc4ccc(Cl)cc4F)n3n2)n[nH]1 [gandotinib]
Method in brief: as §1

tozasertib = compound: Cc1cc(Nc2cc(N3CCN(C)CC3)nc(Sc3ccc(NC(=O)C4CC4)cc3)n2)n[nH]1 [tozasertib]
Method in brief: as §1

doramapimod = compound: Cc1ccc(-n2nc(C(C)(C)C)cc2NC(=O)Nc2ccc(OCCN3CCOCC3)c3ccccc23)cc1 [doramapimod]
Method in brief: as §1

bafetinib = compound: Cc1ccc(NC(=O)c2ccc(CN3CC[C@H](N(C)C)C3)c(C(F)(F)F)c2)cc1Nc1nccc(-c2cncnc2)n1 [bafetinib]
Method in brief: as §1

[2] = compound: Cc1cccc(CC(=O)N2CCc3c2ccc(-c2cn(C)c4ncnc(N)c24)c3F)n1
Method in brief: as §1

nilotinib = compound: Cc1cn(-c2cc(NC(=O)c3ccc(C)c(Nc4nccc(-c5cccnc5)n4)c3)cc(C(F)(F)F)c2)cn1 [nilotinib]
Method in brief: as §1

[3] = compound: Cc1nc(Nc2n[nH]c3c2CN(C(=O)N[C@H](CN(C)C)c2ccccc2)C3(C)C)c2sccc2n1
Method in brief: as §1

dasatinib = compound: Cc1nc(Nc2ncc(C(=O)Nc3c(C)cccc3Cl)s2)cc(N2CCN(CCO)CC2)n1 [dasatinib]
Method in brief: as §1

[4] = compound: Cc1ncc(-c2ccnc(Nc3ccc(S(C)(=O)=O)cc3)n2)n1C(C)C
Method in brief: as §1

[5] = compound: Cn1cc(-c2ccc3c(c2)CCN3C(=O)Cc2cccc(C(F)(F)F)c2)c2c(N)ncnc21
Method in brief: as §1

quisinostat = compound: Cn1cc(CNCC2CCN(c3ncc(C(=O)NO)cn3)CC2)c2ccccc21 [quisinostat]
Method in brief: as §1

tipifarnib = compound: Cn1cncc1[C@@](N)(c1ccc(Cl)cc1)c1ccc2c(c1)c(-c1cccc(Cl)c1)cc(=O)n2C [tipifarnib]
Method in brief: as §1

[6] = compound: NC(=O)Nc1cc(-c2cccc(F)c2)sc1C(=O)N[C@H]1CCCNC1
Method in brief: as §1

[7] = compound: NC(=O)c1cnc(N[C@@H]2CCCC[C@@H]2N)nc1Nc1cccc(-n2nccn2)c1
Method in brief: as §1

[8] = compound: NC1(c2ccc(-c3nc4ccn5c(=O)[nH]nc5c4cc3-c3ccccc3)cc2)CCC1
Method in brief: as §1

Measured: log2 fold change

TUBGCP4 (UniProt Q9UGJ1)
inactive: lapatinib -0.022 | pictilisib 0.011 | crizotinib -0.012 | [1] -0.007 | duvelisib 0.03 | gandotinib -0.125 | tozasertib -0.022 | doramapimod -0.041 | bafetinib -0.076 | [2] 0.019 | nilotinib -0.028 | [3] 0.008 | dasatinib -0.046 | [4] 0.001 | [5] 0.018 | quisinostat -0.027 | tipifarnib 0.008 | [6] 0.069 | [7] 0.034 | [8] 0.01

TLK2 isoform 2 (UniProt Q86UE8)
Chain of UniProt Q86UE8 (Q86UE8 whole entry, looked up): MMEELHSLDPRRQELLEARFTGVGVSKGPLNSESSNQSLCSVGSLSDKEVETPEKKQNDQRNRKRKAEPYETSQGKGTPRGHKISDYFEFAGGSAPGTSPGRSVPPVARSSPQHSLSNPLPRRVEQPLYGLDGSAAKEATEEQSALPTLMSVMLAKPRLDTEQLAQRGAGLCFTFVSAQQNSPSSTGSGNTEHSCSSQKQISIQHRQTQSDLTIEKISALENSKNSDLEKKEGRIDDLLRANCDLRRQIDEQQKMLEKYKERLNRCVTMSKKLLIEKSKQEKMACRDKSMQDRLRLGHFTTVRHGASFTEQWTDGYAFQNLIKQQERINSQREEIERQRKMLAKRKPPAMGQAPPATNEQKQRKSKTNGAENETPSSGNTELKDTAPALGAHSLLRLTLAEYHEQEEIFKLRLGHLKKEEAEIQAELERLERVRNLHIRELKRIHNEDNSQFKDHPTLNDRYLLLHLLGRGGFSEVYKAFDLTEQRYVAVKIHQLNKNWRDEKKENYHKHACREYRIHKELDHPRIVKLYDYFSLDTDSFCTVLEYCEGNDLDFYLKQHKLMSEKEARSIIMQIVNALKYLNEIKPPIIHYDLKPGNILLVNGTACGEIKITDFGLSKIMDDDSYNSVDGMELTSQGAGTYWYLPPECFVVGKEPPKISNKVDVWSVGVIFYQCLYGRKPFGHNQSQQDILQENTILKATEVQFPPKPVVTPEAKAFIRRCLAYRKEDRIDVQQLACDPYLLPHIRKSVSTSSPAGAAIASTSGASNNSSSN
inactive: lapatinib -0.041 | pictilisib 0.112 | crizotinib -0.029 | [1] -0.115 | duvelisib -0.042 | tozasertib 0.126 | doramapimod 0.006 | bafetinib 0.004 | [2] 0.049 | nilotinib -0.008 | [3] 0.243 | dasatinib -0.004 | [4] 0.162 | [5] 0.007 | quisinostat -0.099 | tipifarnib 0.005 | [6] 0.073 | [7] 0.048 | [8] -0.035
active: gandotinib 0.351

TMEM87A (UniProt Q8NBN3)
Chain of UniProt Q8NBN3 (Q8NBN3 whole entry, looked up): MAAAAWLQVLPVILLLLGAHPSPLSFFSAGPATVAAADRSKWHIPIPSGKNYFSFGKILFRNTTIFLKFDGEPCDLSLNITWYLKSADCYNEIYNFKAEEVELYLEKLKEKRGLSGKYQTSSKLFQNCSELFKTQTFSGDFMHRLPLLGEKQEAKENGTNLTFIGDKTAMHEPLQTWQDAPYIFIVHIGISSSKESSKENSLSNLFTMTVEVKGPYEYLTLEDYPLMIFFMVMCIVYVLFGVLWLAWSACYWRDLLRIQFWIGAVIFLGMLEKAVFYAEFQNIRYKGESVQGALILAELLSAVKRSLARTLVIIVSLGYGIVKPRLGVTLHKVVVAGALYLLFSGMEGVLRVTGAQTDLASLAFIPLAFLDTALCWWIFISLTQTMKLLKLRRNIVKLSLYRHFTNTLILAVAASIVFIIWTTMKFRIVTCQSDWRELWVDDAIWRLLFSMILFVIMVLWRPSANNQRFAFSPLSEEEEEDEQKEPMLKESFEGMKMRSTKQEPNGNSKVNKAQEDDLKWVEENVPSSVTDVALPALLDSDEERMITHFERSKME
inactive: lapatinib -0.007 | pictilisib -0.015 | crizotinib 0.016 | [1] -0.082 | duvelisib 0.012 | tozasertib -0.029 | doramapimod 0.026 | bafetinib -0.007 | nilotinib -0.009 | [3] 0.055 | dasatinib -0.007 | [4] 0.027 | [5] 0.03 | quisinostat -0.021 | tipifarnib 0.024 | [6] 0.003 | [7] 0.03 | [8] 0.017
active: gandotinib 0.242 | [2] 0.248

TBCE (UniProt Q15813)
inactive: lapatinib -0.019 | pictilisib -0.039 | crizotinib -0.042 | [1] -0.002 | duvelisib 0.025 | gandotinib -0.034 | tozasertib -0.004 | doramapimod 0.001 | bafetinib 0.033 | [2] 0.039 | nilotinib -0.001 | [3] -0.008 | dasatinib -0.012 | [4] -0.01 | [5] 0.049 | quisinostat -0.025 | tipifarnib -0.005 | [6] 0.033 | [7] 0.015 | [8] -0.041

TIMELESS (UniProt Q9UNS1)
Chain of UniProt Q9UNS1 (Q9UNS1 whole entry, looked up): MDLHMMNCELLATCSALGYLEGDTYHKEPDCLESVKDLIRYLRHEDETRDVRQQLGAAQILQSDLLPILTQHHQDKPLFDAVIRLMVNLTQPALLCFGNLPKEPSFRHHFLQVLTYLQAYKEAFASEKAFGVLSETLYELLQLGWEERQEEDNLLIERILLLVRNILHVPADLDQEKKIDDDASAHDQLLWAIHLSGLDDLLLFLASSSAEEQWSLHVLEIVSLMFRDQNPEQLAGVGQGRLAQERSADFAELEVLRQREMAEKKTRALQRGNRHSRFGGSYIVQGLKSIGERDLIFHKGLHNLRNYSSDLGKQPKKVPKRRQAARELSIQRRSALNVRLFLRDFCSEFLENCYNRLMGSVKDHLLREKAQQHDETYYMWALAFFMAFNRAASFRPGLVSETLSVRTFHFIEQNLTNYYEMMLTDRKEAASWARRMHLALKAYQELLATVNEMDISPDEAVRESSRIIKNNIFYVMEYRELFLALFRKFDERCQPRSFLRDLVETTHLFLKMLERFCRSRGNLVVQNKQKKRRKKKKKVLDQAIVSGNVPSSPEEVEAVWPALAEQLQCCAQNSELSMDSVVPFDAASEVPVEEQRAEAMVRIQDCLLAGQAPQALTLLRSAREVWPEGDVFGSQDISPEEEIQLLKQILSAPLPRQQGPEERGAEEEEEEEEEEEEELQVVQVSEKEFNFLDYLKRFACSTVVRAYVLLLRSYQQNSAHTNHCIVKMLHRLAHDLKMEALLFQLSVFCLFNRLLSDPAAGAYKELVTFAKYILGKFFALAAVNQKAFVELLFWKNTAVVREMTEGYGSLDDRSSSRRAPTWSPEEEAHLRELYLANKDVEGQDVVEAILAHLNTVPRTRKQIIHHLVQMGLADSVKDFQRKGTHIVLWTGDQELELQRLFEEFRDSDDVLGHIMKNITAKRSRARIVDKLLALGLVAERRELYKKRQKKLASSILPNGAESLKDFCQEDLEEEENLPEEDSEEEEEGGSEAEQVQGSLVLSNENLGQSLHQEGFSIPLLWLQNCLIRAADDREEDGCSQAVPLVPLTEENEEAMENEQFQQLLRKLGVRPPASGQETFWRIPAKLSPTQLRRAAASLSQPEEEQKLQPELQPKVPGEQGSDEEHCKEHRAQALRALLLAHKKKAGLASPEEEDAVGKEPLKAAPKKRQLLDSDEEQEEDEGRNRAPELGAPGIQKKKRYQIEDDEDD
inactive: lapatinib 0.017 | pictilisib -0.017 | crizotinib -0.077 | [1] -0.042 | duvelisib -0.029 | gandotinib -0.12 | tozasertib -0.026 | doramapimod -0.02 | bafetinib -0.082 | [2] 0.032 | nilotinib 0.018 | [3] -0.039 | dasatinib -0.082 | [4] 0.024 | [5] 0.005 | quisinostat -0.137 | tipifarnib -0.052 | [6] 0.045 | [7] 0.029 | [8] -0.035

UBE2H (UniProt P62256)
inactive: lapatinib 0.002 | pictilisib -0.022 | crizotinib 0.011 | [1] 0.174 | duvelisib 0.016 | gandotinib -0.172 | tozasertib 0.024 | doramapimod 0.003 | bafetinib 0.009 | [2] -0.188 | nilotinib -0.021 | [3] -0.041 | dasatinib 0.046 | [4] 0.02 | [5] 0.021 | quisinostat -0.015 | tipifarnib -0.049 | [6] 0.014 | [7] 0.005 | [8] -0.041

TIAL1 isoform 2 (UniProt Q01085)
Chain of UniProt Q01085 (Q01085 whole entry, looked up): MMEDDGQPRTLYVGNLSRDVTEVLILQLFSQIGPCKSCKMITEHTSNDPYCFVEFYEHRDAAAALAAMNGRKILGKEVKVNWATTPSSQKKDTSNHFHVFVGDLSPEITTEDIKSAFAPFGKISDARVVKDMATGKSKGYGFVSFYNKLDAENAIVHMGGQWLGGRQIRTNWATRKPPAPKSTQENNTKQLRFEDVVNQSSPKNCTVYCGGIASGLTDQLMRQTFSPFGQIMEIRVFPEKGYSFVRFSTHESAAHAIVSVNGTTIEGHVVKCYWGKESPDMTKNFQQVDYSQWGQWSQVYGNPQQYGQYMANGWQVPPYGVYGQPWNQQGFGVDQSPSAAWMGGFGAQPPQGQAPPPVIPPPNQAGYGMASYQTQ
active: nilotinib -0.603
inactive: lapatinib -0.013 | pictilisib -0.063 | crizotinib 0.038 | [1] -0.024 | duvelisib -0.014 | gandotinib 0.054 | tozasertib 0.011 | doramapimod 0.007 | bafetinib 0 | [2] 0.001 | [3] -0.013 | dasatinib 0.025 | [4] -0.015 | [5] 0.028 | quisinostat 0.039 | tipifarnib -0.037 | [6] -0.016 | [7] 0.004 | [8] 0.033

TNPO3 (UniProt Q9Y5L0)
inactive: lapatinib -0.024 | pictilisib -0.001 | crizotinib 0.01 | [1] -0.015 | duvelisib 0.025 | gandotinib -0.006 | tozasertib -0.036 | doramapimod -0.024 | bafetinib -0.028 | [2] 0.026 | nilotinib -0.016 | [3] 0.017 | dasatinib 0 | [4] 0.003 | [5] 0.009 | quisinostat -0.001 | tipifarnib 0.001 | [6] -0.002 | [7] -0.016 | [8] -0.01

TTLL12 (UniProt Q14166)
Chain of UniProt Q14166 (Q14166 whole entry, looked up): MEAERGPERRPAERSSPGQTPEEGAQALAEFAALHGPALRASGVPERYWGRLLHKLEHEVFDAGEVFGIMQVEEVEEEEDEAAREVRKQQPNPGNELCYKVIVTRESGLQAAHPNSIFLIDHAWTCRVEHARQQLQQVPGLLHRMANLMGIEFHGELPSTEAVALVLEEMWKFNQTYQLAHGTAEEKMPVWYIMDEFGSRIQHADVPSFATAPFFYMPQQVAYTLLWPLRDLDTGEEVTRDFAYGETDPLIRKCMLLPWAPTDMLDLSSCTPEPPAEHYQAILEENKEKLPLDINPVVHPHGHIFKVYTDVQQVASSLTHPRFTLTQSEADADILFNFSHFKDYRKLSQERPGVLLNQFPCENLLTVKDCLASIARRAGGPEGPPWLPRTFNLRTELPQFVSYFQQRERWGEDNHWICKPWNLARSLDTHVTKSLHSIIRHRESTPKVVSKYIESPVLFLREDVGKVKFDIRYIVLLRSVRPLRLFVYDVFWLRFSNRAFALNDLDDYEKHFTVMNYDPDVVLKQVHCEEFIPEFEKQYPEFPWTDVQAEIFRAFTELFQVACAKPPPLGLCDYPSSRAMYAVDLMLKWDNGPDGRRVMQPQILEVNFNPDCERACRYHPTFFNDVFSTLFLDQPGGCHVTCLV
inactive: lapatinib -0.002 | pictilisib -0.02 | crizotinib -0.039 | [1] 0.014 | duvelisib 0.015 | gandotinib -0.091 | tozasertib 0.023 | doramapimod 0.016 | bafetinib -0.004 | [2] 0.014 | nilotinib 0.015 | [3] -0.012 | dasatinib -0.028 | [4] -0.027 | [5] -0.006 | quisinostat -0.015 | tipifarnib 0.008 | [6] 0.067 | [7] 0.001 | [8] -0.013

TGOLN2 isoform 7 (UniProt O43493)
Chain of UniProt O43493 (O43493 whole entry, looked up): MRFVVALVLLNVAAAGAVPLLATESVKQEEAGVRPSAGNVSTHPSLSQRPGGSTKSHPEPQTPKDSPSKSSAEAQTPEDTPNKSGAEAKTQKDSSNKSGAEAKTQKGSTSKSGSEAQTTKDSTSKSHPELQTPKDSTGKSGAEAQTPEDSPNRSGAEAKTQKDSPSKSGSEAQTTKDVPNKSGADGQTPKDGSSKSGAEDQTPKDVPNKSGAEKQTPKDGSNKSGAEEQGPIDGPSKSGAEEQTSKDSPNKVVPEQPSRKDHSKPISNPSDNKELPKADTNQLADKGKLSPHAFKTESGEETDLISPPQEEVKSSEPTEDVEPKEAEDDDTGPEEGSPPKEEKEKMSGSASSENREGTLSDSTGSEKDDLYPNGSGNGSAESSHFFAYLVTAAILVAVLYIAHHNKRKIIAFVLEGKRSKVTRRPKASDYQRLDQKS
inactive: lapatinib -0.007 | pictilisib 0.001 | crizotinib 0.045 | [1] -0.051 | duvelisib 0.021 | gandotinib 0.034 | tozasertib -0.065 | doramapimod -0.03 | bafetinib 0.032 | [2] 0.034 | nilotinib -0.059 | [3] -0.004 | dasatinib 0.023 | [4] 0.021 | [5] 0.033 | quisinostat -0.029 | tipifarnib -0.087 | [6] 0.014 | [7] 0.019 | [8] 0.008

UBE2L6 (UniProt O14933)
Chain of UniProt O14933 (O14933 whole entry, looked up): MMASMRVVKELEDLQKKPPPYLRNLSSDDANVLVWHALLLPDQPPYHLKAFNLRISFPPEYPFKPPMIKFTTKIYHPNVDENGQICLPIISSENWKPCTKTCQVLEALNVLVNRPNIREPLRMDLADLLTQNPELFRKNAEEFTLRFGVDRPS
inactive: lapatinib 0.059 | pictilisib 0.062 | crizotinib -0.014 | [1] 0.088 | duvelisib 0.033 | gandotinib -0.105 | tozasertib 0.109 | doramapimod -0.013 | bafetinib -0.267 | [2] -0.024 | nilotinib 0.038 | [3] -0.139 | dasatinib -0.018 | [4] 0.036 | [5] -0.055 | quisinostat 0.024 | tipifarnib 0.043 | [6] -0.032 | [7] -0.002 | [8] -0.096

TPM1 isoform 4 (UniProt P09493)
inactive: lapatinib 0.032 | pictilisib -0.051 | crizotinib 0.001 | [1] 0.061 | duvelisib -0.029 | gandotinib -0.142 | tozasertib 0.013 | doramapimod 0.012 | bafetinib 0.011 | [2] -0.142 | nilotinib 0.02 | [3] 0 | dasatinib 0.004 | [4] -0.031 | [5] 0.004 | quisinostat 0.023 | tipifarnib -0.008 | [6] -0.016 | [7] -0.018 | [8] -0.019

UBXN6 (UniProt Q9BZV1)
inactive: lapatinib -0.075 | pictilisib -0.048 | crizotinib 0.004 | [1] -0.014 | duvelisib -0.028 | gandotinib -0.018 | tozasertib 0.008 | doramapimod 0.017 | bafetinib 0.033 | [2] -0.023 | nilotinib -0.033 | [3] 0.042 | dasatinib 0.017 | [4] -0.065 | [5] 0.046 | quisinostat 0.028 | tipifarnib 0.016 | [6] 0.013 | [7] 0.068 | [8] -0.013

UGDH (UniProt O60701)
Chain of UniProt O60701 (O60701 whole entry, looked up): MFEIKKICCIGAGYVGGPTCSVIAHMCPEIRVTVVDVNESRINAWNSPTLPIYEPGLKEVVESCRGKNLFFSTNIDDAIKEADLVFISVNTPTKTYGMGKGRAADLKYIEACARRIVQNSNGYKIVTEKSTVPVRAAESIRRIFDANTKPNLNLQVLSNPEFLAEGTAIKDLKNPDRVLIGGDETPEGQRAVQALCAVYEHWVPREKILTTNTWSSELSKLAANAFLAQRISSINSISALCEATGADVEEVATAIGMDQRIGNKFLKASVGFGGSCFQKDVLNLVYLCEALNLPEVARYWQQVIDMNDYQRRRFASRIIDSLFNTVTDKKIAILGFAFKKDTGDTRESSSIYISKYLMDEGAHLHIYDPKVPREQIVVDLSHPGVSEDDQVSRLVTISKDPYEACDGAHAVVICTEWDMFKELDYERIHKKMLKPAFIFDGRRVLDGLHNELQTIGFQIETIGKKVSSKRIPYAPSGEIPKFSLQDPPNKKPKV
inactive: lapatinib 0.009 | pictilisib -0.021 | crizotinib -0.015 | [1] 0.037 | duvelisib -0.063 | gandotinib -0.067 | tozasertib -0.073 | doramapimod -0.053 | bafetinib -0.019 | [2] -0.022 | nilotinib 0.008 | [3] -0.012 | [4] 0.009 | [5] -0.034 | quisinostat 0.019 | tipifarnib 0.007 | [6] 0.039 | [7] -0.01 | [8] 0.006
active: dasatinib 0.217

TRNAU1AP (UniProt Q9NX07)
Chain of UniProt Q9NX07 (Q9NX07 whole entry, looked up): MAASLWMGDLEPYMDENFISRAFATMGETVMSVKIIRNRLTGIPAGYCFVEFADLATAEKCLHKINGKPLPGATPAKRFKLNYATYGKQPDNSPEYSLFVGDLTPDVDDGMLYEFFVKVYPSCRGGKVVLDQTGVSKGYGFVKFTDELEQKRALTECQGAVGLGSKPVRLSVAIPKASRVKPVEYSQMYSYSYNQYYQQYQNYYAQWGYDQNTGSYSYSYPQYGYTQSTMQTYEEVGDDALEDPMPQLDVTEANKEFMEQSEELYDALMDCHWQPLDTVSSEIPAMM
inactive: lapatinib 0 | pictilisib -0.091 | crizotinib -0.019 | [1] -0.221 | duvelisib -0.058 | gandotinib 0.042 | tozasertib -0.018 | doramapimod 0.031 | bafetinib -0.001 | [2] 0.061 | nilotinib -0.145 | [3] 0.016 | dasatinib 0.018 | [4] 0.046 | [5] 0.015 | quisinostat 0.012 | tipifarnib -0.06 | [6] 0.059 | [7] -0.011 | [8] -0.013

TTI2 (UniProt Q6NXR4)
inactive: lapatinib -0.033 | pictilisib -0.033 | crizotinib -0.016 | [1] -0.032 | duvelisib -0.018 | gandotinib -0.023 | tozasertib 0.004 | doramapimod -0.023 | bafetinib -0.017 | [2] 0.082 | nilotinib 0.022 | [3] 0.029 | dasatinib -0.051 | [4] 0.044 | [5] 0.01 | quisinostat -0.009 | tipifarnib -0.018 | [6] -0.003 | [7] 0.049 | [8] -0.013
